# Results: PubChem BioAssay (Tox21)
# Where “and” joins values, the source holds several entries; their conditions need not be identical. Equal entries are not always repeated. Records with an inconclusive call do not appear. Entries that show only a call come without a potency. A number with no mark means an inactive call. Calls of active or inactive are those of the source. Unless noted, calls come from the whole dose curve; as a rule, active = well fitted curve in the direction sought with a large enough effect in the repeat runs; inconclusive = weak or mixed curves; inactive = no such curve, though single readings can be large; an effect the other way counts as inactive or inconclusive.
# Tests used:
# [1] = qHTS assay to identify small molecule antagonists of the thyroid receptor (TR) signaling pathway - cell viability counter screen (AID 743064); note: nearly all actives have a fitted effect of over 50% in size
# In short: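 GH3.TRE-Luc rat pituitary cells dosed after 4 hr plating, co-stimulated with T3 at 1 nM final, incubated 23.5 h at 37 C. Viability measured in the same wells by CellTiter-Fluor fluorescence after 30 min further at 37 C.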
# [2] = qHTS assay to identify small molecule antagonists of the thyroid receptor (TR) signaling pathway (AID 743065); note: series mostly up to about 70 µM; nearly all actives have a fitted effect of over 55% in size
# In short: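 GH3.TRE-Luc rat pituitary cells carrying two TR response elements driving luciferase were plated for 4 h, given compound plus 1 nM T3 (final), and incubated 23.5 h at 37 C. ONE-Glo luminescence measured reporter inhibition; CellTiter-Fluor fluorescence tracked cytotoxicity.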
# [3] = test system: thyroid hormone receptor (rat, GH3 cells); assay: qHTS assay to identify small molecule agonists of the thyroid receptor (TR) signaling pathway (AID 743066; calls by dose curve)
# [4] = qHTS assay to identify small molecule antagonists of the estrogen receptor alpha (ER-alpha) signaling pathway - cell viability counter screen (AID 743074; calls by dose curve;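 note: HEK293 cells carrying ER-alpha-UAS-bla reporter stimulated with 17beta-estradiol; nearly all actives have a fitted effect of over 45% in size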; note: potency is the fitted concentration of half-maximal effect)
# [5] = qHTS assay to identify small molecule antagonists of the estrogen receptor alpha (ER-alpha) signaling pathway using the BG1 cell line - cell viability counter screen (AID 743081);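 note: compound given together with 17beta-estradiol as the ER stimulus; series mostly up to about 70 µM; nearly all actives have a fitted effect of over 45% in size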
# [6] = target: Aromatase (Homo sapiens) (UniProt P11511); assay: qHTS assay to identify aromatase inhibitors (AID 743083); note: series mostly up to about 70 µM; nearly all actives have a fitted effect of over 55% in size
# Chain of Aromatase (Homo sapiens) (P11511 whole entry, looked up): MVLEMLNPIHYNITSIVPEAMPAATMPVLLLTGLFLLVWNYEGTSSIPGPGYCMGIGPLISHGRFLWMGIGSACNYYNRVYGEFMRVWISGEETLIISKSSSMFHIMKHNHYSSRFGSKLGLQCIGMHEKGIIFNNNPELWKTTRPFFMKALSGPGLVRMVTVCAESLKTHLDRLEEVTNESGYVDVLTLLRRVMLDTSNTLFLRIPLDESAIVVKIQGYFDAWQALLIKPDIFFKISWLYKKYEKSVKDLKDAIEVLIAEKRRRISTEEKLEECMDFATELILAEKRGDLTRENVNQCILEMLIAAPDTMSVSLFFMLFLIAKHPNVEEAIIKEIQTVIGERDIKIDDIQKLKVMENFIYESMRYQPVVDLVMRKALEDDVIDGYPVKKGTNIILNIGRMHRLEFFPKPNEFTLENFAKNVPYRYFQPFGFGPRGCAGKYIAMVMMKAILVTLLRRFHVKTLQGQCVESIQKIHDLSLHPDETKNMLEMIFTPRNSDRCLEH
# [7] = qHTS assay to identify aromatase inhibitors - cell viability counter screen (AID 743084);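 note: cells stimulated with testosterone during compound exposure; nearly all actives have a fitted effect of over 55% in size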
# [8] = target: Aryl hydrocarbon receptor (Homo sapiens) (UniProt P35869); assay: qHTS assay to identify small molecule that activate the aryl hydrocarbon receptor (AhR) signaling pathway (AID 743085); note: nearly all actives have a fitted effect of over 15% in size; note: potency is the fitted concentration of half-maximal effect;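 for activation: HG2L7.5c1 human HepG2 liver cells with stably integrated DRE-driven firefly reporter; series mostly up to about 70 µM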
# Chain of Aryl hydrocarbon receptor (Homo sapiens) (P35869 whole entry, looked up): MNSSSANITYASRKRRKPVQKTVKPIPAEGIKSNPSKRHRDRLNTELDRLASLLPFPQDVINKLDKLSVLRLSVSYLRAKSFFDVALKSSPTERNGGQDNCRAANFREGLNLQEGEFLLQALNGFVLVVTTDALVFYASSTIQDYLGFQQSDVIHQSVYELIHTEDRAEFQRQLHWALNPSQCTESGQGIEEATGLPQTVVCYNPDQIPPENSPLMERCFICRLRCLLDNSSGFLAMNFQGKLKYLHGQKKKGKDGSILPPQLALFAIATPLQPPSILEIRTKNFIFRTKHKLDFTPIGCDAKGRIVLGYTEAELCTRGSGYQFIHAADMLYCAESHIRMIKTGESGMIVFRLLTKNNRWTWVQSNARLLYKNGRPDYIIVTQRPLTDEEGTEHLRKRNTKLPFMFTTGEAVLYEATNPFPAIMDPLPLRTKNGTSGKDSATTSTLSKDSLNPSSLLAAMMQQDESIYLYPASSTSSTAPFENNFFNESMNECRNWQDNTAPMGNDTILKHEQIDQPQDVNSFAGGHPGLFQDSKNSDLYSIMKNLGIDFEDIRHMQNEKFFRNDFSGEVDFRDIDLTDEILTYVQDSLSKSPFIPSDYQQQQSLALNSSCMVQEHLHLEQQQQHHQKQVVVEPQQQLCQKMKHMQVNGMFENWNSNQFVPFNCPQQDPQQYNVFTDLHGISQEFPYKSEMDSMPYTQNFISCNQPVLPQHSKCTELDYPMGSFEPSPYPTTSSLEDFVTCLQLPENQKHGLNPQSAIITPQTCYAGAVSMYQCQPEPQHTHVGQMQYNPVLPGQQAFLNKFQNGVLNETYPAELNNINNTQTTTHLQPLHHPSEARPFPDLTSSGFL
# In short: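 HepG2 cells stably carrying a 20-DRE firefly luciferase reporter (HG2L7.5c1) treated with compound for 24 hr at 37C. Luciferase read by ONE-Glo luminescence, with CellTiter-Fluor viability read first.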
# [9] = qHTS assay to identify small molecule that activate the aryl hydrocarbon receptor (AhR) signaling pathway - cell viability counter screen (AID 743086);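 note: HepG2 liver cells carrying the AhR DRE luciferase reporter; series mostly up to about 70 µM; nearly all actives have a fitted effect of over 45% in size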
# In short: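 HepG2-AhR-luc (HG2L7.5c1) cells, 4000/well, were preincubated 5 h at 37C, exposed to compound in qHTS format for 24 hr at 37C, then given CellTiter-Fluor for 30 min; viability was read as fluorescence in the reporter wells.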
# [10] = qHTS assay to identify small molecule antagonists of the peroxisome proliferator-activated receptor gamma (PPARg) signaling pathway - cell viability counter screen (AID 743194); note: nearly all actives have a fitted effect of over 55% in size
# In short: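 PPARg-UAS-bla HEK293H cells were plated, rested 5 h at 37 C, then treated with compounds plus rosiglitazone (50 nM final) for 17 h at 37 C; viability was then read by CellTiter-Glo luminescence after 30 min at room temperature.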
# [11] = qHTS assay for small molecule agonists of the antioxidant response element (ARE) signaling pathway (AID 743202; active = well fitted activation curve with a large enough effect in the signal ratio in the repeat runs, not every such curve was filed as active; the % refers to the signal ratio)
# In short: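 Compounds delivered in DMSO to ARE-bla HepG2 cells (2,000 cells/well, pre-incubated 5 h) and left 16 h at 37 C. LiveBLAzer B/G FRET substrate then added for 2 h at RT before fluorescence reading.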
# [12] = qHTS assay for small molecule agonists of the antioxidant response element (ARE) signaling pathway - cell viability counter screen (AID 743203; calls by dose curve; note: nearly all actives have a fitted effect of over 55% in size)
# In short: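 ARE-bla HepG2 cells were plated, rested 5 h at 37C/5% CO2, then exposed to compounds in DMSO for 16 h. Viability was read as CellTiter-Glo luminescence after 30 min at room temperature, in the same wells as the ARE screen.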
# [13] = qHTS assay for small molecule activators of the heat shock response signaling pathway - cell viability counter screen (AID 743209); note: nearly all actives have a fitted effect of over 50% in size
# In short: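 HSE-bla HeLa cells plated overnight, then exposed to Tox21 compounds (23 nL in DMSO) for 5 h at 37 C. After the bla reporter read, CellTiter-Glo was added in the same wells and luminescence read after 30 min at room temperature.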
# [14] = qHTS assay for small molecule activators of the heat shock response signaling pathway (AID 743210; active = well fitted activation curve with a large enough effect in the signal ratio in the repeat runs, with a control signal flat, not every such curve was filed as active; the % refers to the signal ratio;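 note: HeLa cells with beta-lactamase reporter driven by heat shock elements; series mostly up to about 63 µM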)
# In short: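 Reporter gene assay: HeLa cells stably bearing an HSE-bla construct, compound treatment 5 h at 37 C, LiveBLAzer substrate 2.5 h at RT, fluorescence intensity.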
# [15] = target: Peroxisome proliferator-activated receptor gamma (Homo sapiens) (UniProt P37231); assay: qHTS assay to identify small molecule agonists of the peroxisome proliferator-activated receptor gamma (PPARg) signaling pathway (AID 743094; active = well fitted activation curve with a large enough effect in the signal ratio in the repeat runs, not every such curve was filed as active; the % refers to the signal ratio)
# Chain of Peroxisome proliferator-activated receptor gamma (Homo sapiens) (P37231 whole entry, looked up): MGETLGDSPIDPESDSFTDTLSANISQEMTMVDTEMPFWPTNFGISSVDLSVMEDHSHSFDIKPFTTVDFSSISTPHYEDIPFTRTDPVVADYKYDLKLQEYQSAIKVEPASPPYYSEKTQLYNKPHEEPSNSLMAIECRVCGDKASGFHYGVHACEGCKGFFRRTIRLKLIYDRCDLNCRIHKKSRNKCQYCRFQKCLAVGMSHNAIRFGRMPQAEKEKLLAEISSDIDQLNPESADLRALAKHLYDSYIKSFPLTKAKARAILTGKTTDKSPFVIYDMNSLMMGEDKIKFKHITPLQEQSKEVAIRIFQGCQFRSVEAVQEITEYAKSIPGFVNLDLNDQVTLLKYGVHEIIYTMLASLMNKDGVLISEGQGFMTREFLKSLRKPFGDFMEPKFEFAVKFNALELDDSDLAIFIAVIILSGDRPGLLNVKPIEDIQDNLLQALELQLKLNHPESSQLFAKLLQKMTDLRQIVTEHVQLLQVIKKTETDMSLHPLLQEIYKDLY
# In short: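 GeneBLAzer PPARg UAS-bla HEK293H cells were plated, rested 5 h, then exposed to compounds for 17 h at 37C. Beta-lactamase activity was read by LiveBLAzer B/G FRET substrate fluorescence after 1 h at room temperature.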
# [16] = target: Peroxisome proliferator-activated receptor gamma (Homo sapiens) (UniProt P37231); assay: qHTS assay to identify small molecule antagonists of the peroxisome proliferator-activated receptor gamma (PPARg) signaling pathway (AID 743191; calls by dose curve; note: series mostly up to about 63 µM; nearly all actives have a fitted effect of over 30% in size)
# In short: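 GeneBLAzer PPARg UAS-bla HEK293H cells carrying a UAS-driven beta-lactamase reporter were plated at 3000 cells/well, preincubated 5 h at 37C, then given compound for 17 h at 37C; LiveBLAzer B/G FRET substrate was read after 1 h at room temperature.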
# [17] = target: Estrogen receptor (Homo sapiens) (UniProt P03372); assay: qHTS assay to identify small molecule antagonists of the estrogen receptor alpha (ER-alpha) signaling pathway (AID 743069; active = well fitted curve in the direction sought with a large enough effect in the signal ratio in the repeat runs, not every such curve was filed as active; the % refers to the signal ratio)
# Chain of Estrogen receptor (Homo sapiens) (P03372 whole entry, looked up): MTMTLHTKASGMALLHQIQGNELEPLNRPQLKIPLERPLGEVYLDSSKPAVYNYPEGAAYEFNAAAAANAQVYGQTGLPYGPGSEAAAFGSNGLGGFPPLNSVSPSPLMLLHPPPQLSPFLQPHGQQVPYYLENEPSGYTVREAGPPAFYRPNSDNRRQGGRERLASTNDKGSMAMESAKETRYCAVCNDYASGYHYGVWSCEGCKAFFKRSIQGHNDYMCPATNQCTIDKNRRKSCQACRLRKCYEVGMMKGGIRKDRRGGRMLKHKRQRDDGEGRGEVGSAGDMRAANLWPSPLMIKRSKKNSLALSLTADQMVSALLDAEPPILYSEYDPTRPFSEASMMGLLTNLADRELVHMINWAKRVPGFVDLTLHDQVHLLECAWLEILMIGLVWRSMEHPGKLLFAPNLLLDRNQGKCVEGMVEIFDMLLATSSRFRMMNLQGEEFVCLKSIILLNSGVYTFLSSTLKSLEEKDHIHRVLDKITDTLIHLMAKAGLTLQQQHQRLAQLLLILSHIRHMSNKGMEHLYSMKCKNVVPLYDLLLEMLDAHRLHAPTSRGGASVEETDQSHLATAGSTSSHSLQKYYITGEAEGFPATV
# In short: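 Estradiol-stimulated ER-alpha-UAS-bla HEK293 cells, 18 hr compound exposure at 37C. LiveBLAzer B/G substrate, 2 hr RT, fluorescence read.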
# [18] = target: Estrogen receptor (Homo sapiens) (UniProt P03372); assay: qHTS assay to identify small molecule agonists of the estrogen receptor alpha (ER-alpha) signaling pathway (AID 743075; calls by dose curve;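 note: HEK293 GripTite cells with ER-alpha and UAS-driven beta-lactamase reporter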)
# [19] = target: Estrogen receptor (Homo sapiens) (UniProt P03372); assay: qHTS assay to identify small molecule agonists of the estrogen receptor alpha (ER-alpha) signaling pathway using the BG1 cell line (AID 743079); note: nearly all actives have a fitted effect of over 20% in size
# [20] = qHTS assay to identify small molecule antagonists of the estrogen receptor alpha (ER-alpha) signaling pathway using the BG1 cell line (AID 743080; calls by dose curve;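 note: BG1 cells stimulated with 17beta-estradiol alongside compound; series mostly up to about 70 µM; nearly all actives have a fitted effect of over 25% in size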)
# In short: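 BG1Luc4E2, endogenous ER-alpha, 4xERE-luc; 5 d charcoal-stripped FBS, phenol red free; 24 h plating; cpd + 17beta-estradiol 21.5 h, 37 C/5% CO2; CellTiter-Fluor viability 30 min, then ONE-Glo luciferase 30 min RT.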
Structure (SMILES),Potency [1],Potency [2],outcome [3],Potency [4],outcome [5],outcome [6],Potency [7],Potency [8],Potency [9],outcome [10],Potency [11],outcome [12],outcome [13],outcome [14],Potency [15],Potency [16],Potency [17],Potency [18],Potency [19],Potency [20]
C[N+]1(CC2COC(c3ccccc3)(c3ccccc3)O2)CCCCC1 (configuration not stated),inactive,inactive,inactive,inactive,inactive,inactive,inactive,inactive,inactive,inactive,inactive,inactive,inactive,inactive,,,,,,
O=S(=O)(O)c1cccc2ccccc12,inactive,inactive,inactive,inactive,inactive,inactive,,,inactive,inactive,,inactive,inactive,inactive,inactive,inactive,,,,
O=C(O)CNC(=O)c1ccccc1,inactive,inactive,inactive,inactive,inactive,inactive,inactive,inactive,inactive,inactive,inactive,inactive,inactive,inactive,inactive,,,,,
O=C1CCCCCCCCCCCCCCO1,inactive,inactive,inactive,inactive,inactive,inactive,inactive,inactive,inactive,inactive,,inactive,inactive,inactive,inactive,,,,,
COC(=O)C1=C(C)NC(C)=C(C(=O)OC(C)C)C1c1cccc2nonc12 (configuration not stated),inactive,inactive,inactive,inactive,inactive,inactive,inactive,,inactive,inactive,inactive,inactive,inactive,inactive,inactive,inactive,,,,
CC1(C)[C@@H]2CC[C@@]1(C)[C@H](O)C2,inactive,inactive,inactive,inactive,inactive,inactive,inactive,inactive,inactive,inactive,inactive,inactive,inactive,inactive,,,,,,
CCC(C)(CN(C)C)OC(=O)c1ccccc1 (configuration not stated),inactive,inactive,inactive,inactive,inactive,inactive,inactive,inactive,inactive,inactive,inactive,inactive,inactive,inactive,,,,,,
C=C(C)C(=O)OCCOCCOCCOCCOC(=O)C(=C)C,inactive,inactive,inactive,inactive,inactive,inactive,inactive,inactive,inactive,,,inactive,inactive,inactive,,,,,,
CN1CCN(c2cc3c(nn2)Oc2ccccc2N3C)CC1,inactive,inactive,inactive,inactive,inactive,inactive,inactive,,inactive,inactive,inactive,inactive,inactive,,inactive,,,,,
CCCCOCCOC(=O)CCCCCCCCC(=O)OCCOCCCC,inactive,inactive,inactive,inactive,inactive,inactive,inactive,inactive,inactive,inactive,,inactive,inactive,inactive,inactive,inactive,,,,
CCCCCCC#CC(=O)OC,inactive,inactive,inactive,inactive,inactive,inactive,inactive,inactive,inactive,inactive,,,inactive,inactive,inactive,inactive,,,,
O=Cc1cccc(Br)c1,inactive,inactive,inactive,inactive,inactive,inactive,inactive,inactive,inactive,inactive,,inactive,inactive,inactive,inactive,inactive,,,,
CC(C)(C#N)Nc1nc(Cl)nc(NC2CC2)n1,inactive,inactive,inactive,inactive,inactive,inactive,inactive,,inactive,inactive,inactive,inactive,inactive,inactive,inactive,inactive,,,,
O=C1c2ccccc2C(=O)c2cc(O)ccc21,inactive,inactive,inactive,inactive,,inactive,,61.2 µM (active),inactive,inactive,,inactive,inactive,inactive,inactive,inactive,,,,
Cc1ncc(COP(=O)(O)O)c(C=O)c1O,inactive,,inactive,,inactive,inactive,,inactive,inactive,inactive,,inactive,inactive,,inactive,inactive,inactive,inactive,inactive,inactive
Cc1nc2ccc(CN(C)c3ccc(C(=O)N[C@@H](CCC(=O)O)C(=O)O)s3)cc2c(=O)[nH]1,inactive,,inactive,190 nM (active) and 239 nM (active),inactive,inactive,inactive,inactive,inactive,,inactive,inactive,inactive,inactive,inactive,inactive,,,,
N[C@@H](CCC(=O)O)C(=O)O,inactive,,inactive,inactive,inactive,inactive,inactive,inactive,inactive,inactive,inactive,inactive,inactive,,inactive,inactive,inactive,inactive,inactive,
